A short description of assay [1]: NCI Yeast Anticancer Drug Screen. Data for the rad50 strain (AID 155).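 Note: 0% = growth of vehicle-only cultures of the same strain.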 The note with it: S. cerevisiae rad50 strain growth inhibition; at 50.0 µM; active compounds read high. Summed up:
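Yeast carrying a defined DNA repair defect were exposed to test compounds, and growth was compared with vehicle-treated controls to give percent inhibition.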

Assay [2] is described as follows: NCI Yeast Anticancer Drug Screen. Data for the mec2-1 strain (AID 157). As to conditions: S. cerevisiae mec2-1 strain, at 50.0 µM, active compounds read high. The method in brief:
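Strain: mec2-1 (DNA repair/cell cycle alteration). Compound exposure, then growth measured; inhibition expressed relative to vehicle.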

Assay [3] in a line: NCI Yeast Anticancer Drug Screen. Data for the sgs1 mgt1 strain (AID 161).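 Note: 0% = growth of cultures given vehicle only.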 As to conditions: S. cerevisiae sgs1 mgt1 strain, at 50.0 µM, active compounds read high. Summed up:
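Genetically altered yeast, compound exposure, growth inhibition relative to vehicle.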

Assay [4] in a line: NCI Yeast Anticancer Drug Screen. Data for the cln2 rad14 strain (AID 165).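 Note: 0% = growth equal to vehicle treated cultures.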 The note with it: S. cerevisiae cln2 rad14 strain, at 50.0 µM, active compounds read high. The method in brief:
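Compounds are applied to the cln2 rad14 yeast strain, and growth is then compared with that of vehicle-treated cultures to give inhibition.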

A short description of assay [5]: NCI Yeast Anticancer Drug Screen. Data for the bub3 strain (AID 167). The note with it: S. cerevisiae bub3 mutant strain, at 50.0 µM, active compounds read high. The method in brief:
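Compounds were applied to a genetically altered yeast strain carrying a cell-cycle control defect. Growth inhibition was scored against vehicle-treated controls.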

The nature of assay [6]: NCI Yeast Anticancer Drug Screen. Data for the mlh1 rad18 strain (AID 175). As to conditions: S. cerevisiae mlh1 rad18 strain growth inhibition; at 50.0 µM; active compounds read high. Summed up:
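Read-out is yeast growth inhibition, calculated against vehicle-only controls. The compound was applied to a strain engineered with DNA damage repair alterations.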

Compounds without any hit were thinned out: in the full panel of roughly 79,000, 15% have a hit. Values without a mark were called inactive. Calls of active or inactive are those of the source. Cut-off read from the data, not from the text of the source: active = growth inhibition above about 70%; inactive = the rest.

Regarding `C#CC(OC(=O)c1cc([N+](=O)[O-])cc([N+](=O)[O-])c1)C1OC(C)(C)OC1C1COC(C)(C)O1` (stereo not drawn), the growth inhibition was 27% in assay [1]; 26.4% in assay [2]; 57.1% in assay [3]; -1% in assay [4]; 7.25% in assay [5]; 58.5% in assay [6].
Regarding `COc1nc(NC2OC(COC(C)=O)C(OC(C)=O)C(OC(C)=O)C2OC(C)=O)c(C(=O)CCl)c(=O)[nH]1` (stereo not drawn), the growth inhibition in assay [1] is 3.75%; in assay [2] it was 6.5%; in assay [3] it was 8.45%; in assay [4], -0.4%; in assay [5] it was -2.2%; in assay [6], 13.7%.
Turning to `COc1ccc(/C=C/C(=O)c2sc(NC(=S)NC(=O)c3ccccc3F)nc2C)cc1OC`, the growth inhibition is 21.1% in assay [1]; 8.5% in assay [2]; 37.6% in assay [3]; 30.1% in assay [4]; 30.9% in assay [5]; 22.9% in assay [6].
`COc1cc2c(cc1OC)C(=O)C(C1=C(SC(=N)N)C(=O)c3cc(OC)c(OC)cc31)C2` (stereo not drawn): the growth inhibition in assay [1] was -7.4%; in assay [2] it was -21.9%; in assay [3], -7.75%; in assay [4], -0.65%; in assay [5], 2.85%; in assay [6], -2%.
`CNC(=O)/C(=C\c1ccccc1)NC(C)=O`: the growth inhibition is 9% in assay [1]; -13.6% in assay [2]; 6% in assay [3]; -54.7% in assay [4]; 17.9% in assay [5]; -25.1% in assay [6].
As to `O=c1nc(NC(c2ccccc2)(c2ccccc2)c2ccccc2)ccn1CCCl`, the growth inhibition in assay [1] was -5.35%; in assay [2], 4.55%; in assay [3], -1.5%; in assay [4], -23.9%; in assay [5], -20.9%; in assay [6], -9.7%.
Turning to `CC(C)=C1CCC(CN2CCOCC2)C1=O` (stereo not drawn), the growth inhibition in assay [1] was 25.2%; in assay [2], 16.4%; in assay [3], 23.1%; in assay [4] it was 19.6%; in assay [5], -2.6%; in assay [6], 87% (active).
For `Nc1ccc(S(=O)(=O)Nc2ccc([N+](=O)[O-])cn2)cc1`, the growth inhibition was -28.4% in assay [1]; -43% in assay [2]; 17.2% in assay [3]; 17% in assay [4]; -20.4% in assay [5]; -15.6% in assay [6].
`CN1C/C(=C\c2ccc(N(C)C)cc2)C(=O)/C(=C/c2ccc(N(C)C)cc2)C1`: the growth inhibition in assay [1] was -17.6%; in assay [2], -8.05%; in assay [3], -2.2%; in assay [4], -1.35%; in assay [5] it was 4.05%; in assay [6], -9.85%.
As to `CC(C)[C@@H]1CC[C@@H](C)C[C@H]1N`, the growth inhibition was -16.7% in assay [1]; 7.8% in assay [2]; -8.85% in assay [3]; -35.5% in assay [4]; 3.95% in assay [5]; -11.2% in assay [6].
Take `CSC(=S)c1ccc(NSc2ccccc2[N+](=O)[O-])cc1`: the growth inhibition is 7.6% in assay [1]; 23.6% in assay [2]; 46.8% in assay [3]; 14% in assay [4]; 20.4% in assay [5]; 33.8% in assay [6].
Take `O=S1(=O)CCC(N(N=C2CCCCC2)c2ccccc2)C1` (stereo not drawn): the growth inhibition in assay [1] is 96.5% (active); in assay [2] it was 98.3% (active); in assay [3], 98.5% (active); in assay [4], 96.8% (active); in assay [5] it was 98.4% (active); in assay [6], 98% (active).
Turning to `CC(=O)OCC(OC(C)=O)C(OC(C)=O)c1cnn(-c2ccccc2)n1` (stereo not drawn), the growth inhibition is 12.6% in assay [1]; -1.5% in assay [2]; 2.5% in assay [3]; 17.7% in assay [4]; 24.6% in assay [5]; 22% in assay [6].
Turning to `COC(=O)c1c2c(cc3c1CC1(C3)Cc3cc4c(c(C(=O)OC)c3C1)CCC4)CCC2`, the growth inhibition in assay [1] was 3.25%; in assay [2], -35.6%; in assay [3], -3.65%; in assay [4] it was -0.8%; in assay [5] it was -7.85%; in assay [6], 10.3%.
For the compound `CC(=O)OCC(OC(C)=O)C(OC(C)=O)C(OC(C)=O)C(S)S` (stereo not drawn), the growth inhibition in assay [1] was 5.2%; in assay [2] it was 50.1%; in assay [3] it was 30.1%; in assay [4] it was -4.2%; in assay [5], 29.9%; in assay [6], 28.9%.
For the compound `CC[O-].CC[O-].COc1ccc(C(=O)[CH-]C(C)=O)cc1OC.COc1ccc(C(=O)[CH-]C(C)=O)cc1OC.[Ti+4]`, the growth inhibition in assay [1] is -17.4%; in assay [2], 18.5%; in assay [3] it was -2.7%; in assay [4], 9.85%; in assay [5] it was 29.9%; in assay [6] it was -10.3%.
As to `COc1ccc([N+](=O)[O-])cc1NC(=O)N/N=C(\C)C(C)(C)C`, the growth inhibition in assay [1] is 5.2%; in assay [2] it was 18.2%; in assay [3], 8.8%; in assay [4], -9.35%; in assay [5], 3.4%; in assay [6] it was 6.3%.
On to `COc1cc(CCC(=O)NS(=O)(=O)c2ccccc2)cc(OC)c1OC`, for which the growth inhibition in assay [1] is 4.2%; in assay [2] it was 1.9%; in assay [3], -6.75%; in assay [4], -2.85%; in assay [5] it was -3.85%; in assay [6], 10.2%.

The values above are taken from PubChem BioAssay (NCI).
